From PMC5540273 (PLoS ONE, 2017)

system: RIPK2
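Note: kd values determined as follow-up on hits from a single-replicate KINOMEscan panel screen.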

SMILES	Kd
CC(C)c1ccc(O)cc1Nc1ccnc2ccc(C(F)(F)F)cc12 [GW482059]	> 10000 nM
CS(=O)(=O)CCNCc1nc(-c2ccc3ncnc(Nc4ccc5c(cnn5Cc5ccccc5)c4)c3c2)cs1.Cl.Cl [GW569716]	67 nM
O=C(Nc1n[nH]c2nc(-c3cccs3)c(Br)cc12)C1CC1 [SB-735297]	> 10000 nM
Cn1cncc1-c1cc2c(Nc3ccc(OCc4ccccc4)cc3)ncnc2cn1 [GW281179]	65 nM

system: ROCK1

SMILES	Kd
c1ccc(-c2ccnc3[nH]ccc23)cc1 [SB-693578]	150 nM
CC(C)c1ccc(O)cc1Nc1ccnc2ccc(C(F)(F)F)cc12 [GW482059]	> 10000 nM
Cn1cncc1-c1cc2c(Nc3ccc(OCc4ccccc4)cc3)ncnc2cn1 [GW281179]	590 nM

system: T1, RSK4(Kin.Dom.2-C-terminal)
T1 construct: gene RPS6KA6

SMILES	Kd
Fc1ccc(-c2nc[nH]c2-c2ccncc2)cc1 [SB-217360]	310 nM
Fc1ccc(-c2nc3n(c2-c2ccncc2)CCS3)cc1 [GI98581]	260 nM
Cc1cccc2c(-c3ccncn3)c(-c3ccc(F)cc3)nn12 [GW515532]	6800 nM
